Assay results taken from PubChem BioAssay AID2289 (National Center for Advancing Translational Sciences (NCATS), 2010).
About 3,300 (0.97%) of roughly 340,000 compounds were called active. Another 9% or so got no clear call; they are omitted. The call rests on the fitted dose curve; in most records, active means well fitted inhibition curve with a large enough effect; inconclusive means small, poorly fitted or top-dose-only effect, or effect the other way; inactive means flat fitted curve, though single readings scatter. This is one part of the list.

Experiment: qHTS Assay for Modulators of miRNAs and/or Inhibitors of miR-21; further: nearly all actives have a fitted effect of over 55% in size
Conditions: HeLa miR-21-FLuc reporter, luciferase luminescence, 48 h; actives lower the signal
Method in brief: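 Compounds were titrated across several concentrations (up to approximately 40 uM) and incubated 48 hours with HeLa miR-21-FLuc reporter cells (miR-21 target sequence downstream of FLuc, endogenous miR-21). Readout was firefly luciferase luminescence after lytic detection reagent.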
Potency means the concentration at half of the fitted maximal effect.

Potency, active:
COc1cccc(C(=O)/C=C/Nc2ccc(S(=O)(=O)Nc3onc(C)c3C)cc2)c1 13.1 µM, Cc1nc(-c2noc(-c3ccccc3Cl)n2)c(C(F)(F)F)o1 11.7 µM, O=C(O)c1ccc(-c2nc(-c3ccc(Cl)cc3)cs2)cc1 0.414 µM, COCc1cc(C)nc2sc(C(=O)Nc3ccccc3F)c(N)c12 18.5 µM, CCCSc1nc(N)nc(-c2cccs2)c1C#N 13.1 µM, O=C(CN1c2ccc(Br)cc2-c2ccccc2S1(=O)=O)N1CCCCC1 7.36 µM, O=c1/c(=C\c2ccc(F)cc2)sc2n1CCCN=2 1.85 µM, Nc1ccc(Oc2cc(N)cc(Oc3ccccc3)c2)cc1 8.26 µM, NC(=O)c1sc2nc(-c3cccnc3)ccc2c1N 18.5 µM, O=C(c1ccccc1)c1cnc(-c2ccc(Cl)cc2)s1 0.464 µM, Cc1ccc(SCC(=O)c2ccc[nH]2)cc1 13.1 µM, COc1ccc(/C=N/Nc2ccccn2)cc1O 7.36 µM, O=C(NCc1ccccc1)c1cccc(COc2ccc3c(c2)CCC3)c1 0.585 µM, CCOC(=O)c1c(C)[nH]c(N=Nc2ccc(C)cc2C)c1C 10.4 µM, CNC(=O)c1sc(-c2ccc(Cl)cc2)nc1C 6.56 µM, COc1cc(C)ccc1OCc1cc(C(=O)N(C)CCCN2CCOCC2)no1 6.56 µM, NC(=O)c1ccccc1NC(=O)c1ccc(-c2ccc(Br)cc2)o1 1.17 µM, COc1cc2c(cc1NC(=O)c1ccc3c(c1)OCO3)oc1ccccc12 7.36 µM, Cc1nc(NC(C)C)c2cnn(CCc3ccccc3)c2n1 14.7 µM, O=S1(=O)CCN2C(=N1)Sc1c2ccc2c1CCCC2 13.1 µM, COc1cccc(/C=N/Nc2nc3ccccc3[nH]2)c1OC 2.93 µM, COc1ccc(-c2noc(-c3ccccc3Cl)n2)cc1OC 1.47 µM, CC(C)(C)c1ccc(NC(=O)c2ccc(=O)[nH]n2)cc1 0.826 µM, COc1ccc(Nc2nc(N)nc(SCc3nnc(C)s3)n2)cc1 14.7 µM, CC(=O)Nc1ccccc1C(=O)C(=O)Nc1ccc(C)c(F)c1 2.33 µM, O=C(N/N=C/C(Cl)=C/c1ccccc1)c1ccccc1F 8.26 µM, CCN(CC)C(=O)c1ccc(-c2cccs2)s1 6.56 µM, Cc1ccc2nc(-c3ccc(NC(=O)CN(C)S(=O)(=O)c4ccccc4)cc3)sc2c1 0.369 µM, COc1ccc(C2=NN(S(C)(=O)=O)C(c3cccs3)C2)cc1OC (stereo unspecified) 7.36 µM, CC1CCCCN1c1nc(-c2ccc(C(C)(C)C)cc2)nc2ccccc12 (stereo unspecified) 0.585 µM, O=C1C(C=NCCN2CCOCC2)=C(O)c2ccccc21 8.26 µM, Cc1ccc(-c2cc(C(=O)Nc3cccnc3)[nH]n2)c(O)c1C 2.93 µM, COc1ccc(C(=O)Nc2nnc(S(=O)(=O)N3CCC(C)CC3)s2)cc1OC 0.464 µM, CCOc1ccc(Nc2oc(Cc3ccccc3)nc2C#N)cc1 11.7 µM, COc1nccnc1NS(=O)(=O)c1ccc(NCc2cc(Br)ccc2O)cc1 18.5 µM, NC(=O)c1sc2nc(-c3ccco3)ccc2c1N 14.7 µM, COc1ccc(OCc2cc(C(=O)N3CCCC(O)C3)no2)c2ccccc12 (stereo unspecified) 5.85 µM, O=C(N/N=C1\CCCCc2ccccc21)c1ccccn1 5.85 µM, O=C1/C(=C/c2ccc(O)c(O)c2)Oc2cc(O)ccc21 8.26 µM, O/N=C/c1cn(-c2ccc(Cl)cc2)nn1 13.1 µM, O=C(COc1ccccc1Cl)Nc1ccccc1C(=O)N1CCCCC1 6.56 µM, Cn1cccc1C(=O)OCc1cc(Cl)cc2c1OCOC2 13.1 µM, O=C(Nc1ccc(NC(=O)c2cccs2)cc1)c1ccco1 8.26 µM, CC(=O)c1sc2nc(-c3cccs3)ccc2c1N 14.7 µM, COc1ccc(NC(=O)C2CCCN(c3ncccn3)C2)cc1 (stereo unspecified) 8.26 µM, NS(=O)(=O)c1cccc(NC(=O)CCSc2ccccc2Cl)c1 10.4 µM, COc1ccc(C(=O)N2CCc3ccccc32)cc1 18.5 µM, C/C(CC(=O)NCc1ccccc1Cl)=N/NC(=O)c1ccccn1 8.26 µM, CCn1c(O)c(/C=C2\C=Nc3ccccc32)sc1=O 1.17 µM, C=C(C)Cn1cnc2c(oc3nc4c(cc32)CCCC4)c1=O 1.17 µM, COc1ccc(/C(N)=N/OC(=O)c2ccco2)cc1OC 1.85 µM, CCCC(=O)Nc1ccc2oc(-c3ccc(O)c(Br)c3)nc2c1 0.927 µM, COc1ccc(/C=C/C=C2\NC(=S)NC2=O)cc1 14.7 µM, COc1ccc(NC(=O)CCSc2ccc(F)cc2)cc1 7.36 µM, Cc1ccccc1Nc1c(-c2ccc(N3CCOCC3)cc2)nc2cnccn12 4.65 µM, CCOC(=O)c1cn[nH]c1NC(=S)Nc1ccc(Cl)cc1 0.656 µM, O=C(NCCC1=CCCCC1)c1cnc2n(c1=O)CCS2 6.56 µM, Cc1ccc(O)c(-c2cc(C(=O)Nc3cccnc3)[nH]n2)c1 2.61 µM, Cc1ccccc1C(=O)Nc1nnc(S(=O)(=O)N2CCCCCC2)s1 1.65 µM, CN(C)/C=C/C(=O)c1cnc(-c2cccc(Cl)c2)s1 18.5 µM, COC(=O)c1sc(-c2ccc(C(C)(C)C)cc2)cc1NC(=O)COCC(=O)O 11.7 µM, O=C(CSc1cccs1)Nc1cccc2ccccc12 10.4 µM, NNC(=O)c1cccc(COc2ccc3c(c2)CCC3)c1 0.185 µM, O=C(COc1ccc(Br)cc1Br)NC(=O)NC1CCCC1 5.21 µM, CCOC(=O)/C=C/c1cnn(-c2ccccc2)c1 2.33 µM, CCCc1ccc2oc(C(=O)N(C)Cc3ccn[nH]3)c(C)c2c1 10.4 µM, O=C(Nc1cc2c(cc1C(=O)O)OCCCO2)c1ccc(C(F)(F)F)cc1 7.36 µM, O=C(O)c1cccc(N/N=C/c2ccc(F)c(F)c2)c1 0.233 µM, COc1ccc(C(=O)Cc2ccc(F)cc2)c(OC)c1 13.1 µM, Cn1/c(=N/N=C/c2ccccn2)sc2ccccc21 2.07 µM, Cc1ccc(OCCCSc2ncccn2)cc1C 14.7 µM, O=C(c1ccc(-c2cccc(Cl)c2Cl)o1)N1CCOCC1 4.65 µM, O=C(c1cc(COc2ccc(F)cc2F)on1)N1C[C@H]2CC[C@H]1C2 13.1 µM, O=C(Nc1ccc(CN2CCCCC2)cc1)Nc1ccccc1Cl 16.5 µM, COc1cc(CCC(C)=O)ccc1OC(=O)c1c(F)cccc1Cl 2.93 µM, c1ccc(Nc2nnc(-c3cccc4ccccc34)o2)cc1 1.85 µM, O=C(Nc1ccsc1C(=O)O)c1cccc(C(F)(F)F)c1 7.36 µM, N/C(=N\OC(=O)c1ccco1)c1ccccc1 5.21 µM, CCS(=O)(=O)c1ccc2oc(Nc3ccccc3Cl)nc2c1 1.85 µM, CCOc1ccc(N/C=C/C(=O)c2ccc(OC)c(OC)c2)cc1 9.27 µM, c1ccc(CSc2nnc3ccc(-c4cccs4)nn23)nc1 7.36 µM, COc1ccc(-c2csc(N3CCOCC3)n2)cc1OC 5.85 µM, O=C(NC1CCCC1)c1cc(-c2cccs2)on1 2.33 µM, O=C(COc1ccccc1F)Nc1ccc2c(c1)OCCO2 1.17 µM, COC(=O)c1c(-c2cccnc2)csc1NC(=O)c1ccc2c(c1)OCO2 1.04 µM, Fc1ccccc1Nc1nc2ccccc2o1 0.521 µM, Cn1c(SCc2c(F)cccc2Cl)nnc1-c1cccs1 6.56 µM, Clc1cccc(OCc2nnc(-c3ccccc3Br)o2)c1 16.5 µM, CN1CCN(/N=C/c2ccc(Cl)c(Cl)c2)CC1 7.36 µM, COc1ccc(-c2cc3nc(C)cc(C)n3n2)cc1 3.29 µM, COc1ccc(-c2cc3ccc(OCC(C)=O)cc3oc2=O)cc1 0.656 µM, Cc1ccc(N=C2NC(=O)/C(=C\c3cccs3)S2)cc1C 10.4 µM, COc1ccc(/C(C)=N/Nc2ccccc2Cl)c(O)c1 8.26 µM, O=[N+]([O-])c1cc(/C=N\O)ccc1Oc1ccc(F)cc1 16.5 µM, Brc1ccc(/C=N/Nc2ccc3ccccc3n2)cc1 2.61 µM, CCSc1nnc2ccc(-c3ccc(OC)c(OC)c3)nn12 14.7 µM, COc1cccc(N=Nc2c(N)[nH][nH]c2=O)c1 7.36 µM, Cc1nnc(SCc2ccccc2)c2cc3sccc3n12 14.7 µM, COc1ccc(C2=NN(C(C)=O)C(c3cccs3)C2)cc1OC (stereo unspecified) 8.26 µM, Cc1ccc(-c2nnc3ccccc3c2C(=O)Nc2ccc(F)cc2)cc1 6.56 µM, Cc1ccc2cc(NC(=O)Cc3ccccc3)ccc2n1 2.07 µM, O=[N+]([O-])c1cc(/C=N/O)ccc1Oc1ccccc1Cl 16.5 µM, Cc1cc(-c2ccc(Br)cc2)n[nH]1 13.1 µM, COC(=O)c1ccc(-c2ccc(Cl)cc2)nc1C 1.47 µM, Clc1ccc(/C=N/Nc2ncnc3nc[nH]c23)cc1 1.65 µM, c1ccc(CSc2nnc(-c3ccco3)o2)cc1 13.1 µM
